This is a sample that favours compounds with a hit; in the whole collection about 14% have one here.
4MU fluor = compound fluoresces in the 4-MU spectral region | 59,000 tested, 11% active | max dye-equivalent concentration, M | compound autofluorescence, 340/450 nm, 4-MU equivalents; active compounds read high | AID 589; in the data active means max dye-equivalent concentration above about 10 nM; inconclusive means mostly about 1.1 nM to 9.6 nM
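Compounds in 100 mM Tris, pH 8.0, sat 15 min at room temperature before fluorescence was read at 340 nm excitation/450 nm emission; a per-plate six-point 4-MU standard curve converted signals to dye-equivalent concentration at each compound concentration.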
HSD17B inh = blocks hydroxysteroid 17-beta dehydrogenase activity; recombinant HSD17B10, NADH fluorescence kinetic; Potency, µM (highest dose often 57.1 µM), without a hit: at the top dose activity change, negative = inhibition, usual class: inhibitors; 75,000 tested, 7.6% active; AID 893;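 further: the protocol describes HADH2 (HSD17B10) and not the HSD17B4 of the title; potency means the concentration at half of the fitted maximal effect; on the % scale 0 is the no-effect control and ±100 the full control effect; nearly all actives have a fitted effect of over 70% in size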
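His-tagged E. coli-expressed HADH2 at 20 nM in 100 mM Tris-HCl pH 9.0 with 0.01 % Tween-20, preincubated 15 min with compound at room temperature. Reaction with 1 mM NAD+ and 90 uM beta-hydroxybutyryl coenzyme A; NADH fluorescence (360/450 nm) read kinetically over 4 min, last minus first point.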
AID923 = qHTS Assay for Allosteric/Competitive Inhibitors of Caspase-1: Spectroscopic Profiling in AFC Spectral Region; compound fluorescence, AFC spectral region (405/520 nm); Potency, µM (highest dose often 57.5 µM), without a hit: top-dose fluorescence increase, hits mostly activators; 75,000 tested, 1.1% active; AID 923, 2007; further: potency means the concentration at half of the fitted maximal effect; 0% is about no effect
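Titrations up to 57 uM read every 20 sec for 3 min (405/520 nm) with 50 nM caspase 1 and 5 uM Ac-WEHD-AFC, pH 7.5 HEPES buffer. Fluorescence-vs-time intercept gave baseline, scaled against on-plate AFC standard.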
CRE Fsk mod = modulators of forskolin-stimulated CRE signaling in CHO cells; CHO CRE-bla reporter (cAMP response element driving beta-lactamase), forskolin EC10, beta-lactamase ratio; Potency, µM (titrated, usually from 38.2 µM), inactives show at the top dose activity change, negative = inhibition, most hits filed as activators; 71,000 tested, 2.5% active; active means well fitted activation curve with a large enough effect in the signal ratio, with a control signal flat, not every such curve was filed as active; inconclusive means small, poorly fitted or top-dose-only effect, or effect the other way, or a change in a side signal; the % refers to the signal ratio; further: potency means the concentration at half of the fitted maximal effect; % of control where 0% means no effect
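qHTS titration format; CRE-bla CHO reporter; stimulus EC10 NKH 477, a water-soluble forskolin. Read: CCF4 460/530 nm ratio. Potency expressed as AC50 for activators or inhibitors.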
A350 autofl = compound fluoresces in the Alexa 350 spectral region | Compound autofluorescence, 340/450 nm, Alexa 350 dye-equivalents; active compounds read high | max dye-equivalent concentration, M | 59,000 tested, 11% active | AID 590; in the data active means max dye-equivalent concentration above about 10 nM; inconclusive means mostly about 1.1 nM to 9.6 nM
HADH2 inhib = HADH2 (human) dehydrogenase inhibition; recombinant HADH2, NADH fluorescence, beta-hydroxybutyryl-CoA; Potency, µM (series often up to 57.1 µM), inactives show at the top dose activity change, negative = inhibition, actives largely listed as inhibitors; 73,000 tested, 3.4% active; Q99714; further: potency means the concentration at half of the fitted maximal effect; on the % scale 0 is the no-effect control and ±100 the full control effect; nearly all actives have a fitted effect of over 60% in size
Target sequence (Q99714 whole entry, looked up, one chain of several): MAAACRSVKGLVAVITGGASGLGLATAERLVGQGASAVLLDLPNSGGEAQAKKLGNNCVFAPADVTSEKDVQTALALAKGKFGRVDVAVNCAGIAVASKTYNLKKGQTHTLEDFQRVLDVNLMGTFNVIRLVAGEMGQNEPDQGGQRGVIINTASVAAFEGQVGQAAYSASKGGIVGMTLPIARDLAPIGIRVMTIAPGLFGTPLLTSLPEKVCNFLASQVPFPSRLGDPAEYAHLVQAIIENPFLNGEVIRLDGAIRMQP
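E. coli-expressed His-tagged HADH2 tested at 20 nM in alkaline Tris buffer (pH 9.0); oxidation of 90 uM beta-hydroxybutyryl-CoA with 1 mM NAD+ tracked fluorimetrically for 4 min.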
Starred values were filed as active, the others as inactive; i = inactive; ? = inconclusive; / = no result given; ! = a repeat was not active; [ ] = dose if it differs, or a comment. Unless noted, the call rests on the fitted dose curve; in most records, active means well fitted curve in the direction sought with a large enough effect; inconclusive means small, poorly fitted or top-dose-only effect, or another doubt; inactive means no such curve, though single readings can be large; an effect the other way counts as inactive or inconclusive.

SMILES | 4MU fluor | HSD17B inh | AID923 | CRE Fsk mod | A350 autofl | HADH2 inhib
CC(=O)OC1CCC2(C)C3=C(CCC2C1(C)C)[C@@]1(C)CCC(C(C)CCC=C(C)C)[C@@]1(C)CC3 (stereo partly specified) | / | 3% | 2% | / | / | /
COc1ccc(-c2cc(C(=O)N3CCOCC3)c3cc(C)ccc3n2)cc1 | 5.7e-07M* | 25µM* | 3% | 13% | 7.3e-07M* | 32µM*
Cc1cc(-c2ccccc2)c(C#N)c(N)n1 | / | 25µM* | 10% | 13µM* | / | i
Cc1cc(N2CCOCC2)nc2ccc(NC(=O)CCC(=O)N3CCCC(C)C3)cc12 (stereo unspecified) | 1.3e-06M* | 25µM* | 3% | ? | 1.2e-06M* | 25µM*
N#CC1=C(N)C(C#N)(C#N)[C@H](c2ccncc2)[C@H]2CN(C(=O)OCc3ccccc3)CC=C12 | 7.7e-08M* | / | / | / | 1e-07M* | /
CC1CCN(C(c2cc3cc4c(cc3[nH]c2=O)OCO4)c2nnnn2CC2CCCO2)CC1 (stereo unspecified) | 4.4e-07M* | 200% | 0% | -2% | 4e-07M* | ?
O=S(=O)(O)c1cc(N=[N+]([O-])c2cc(S(=O)(=O)O)c3ccccc3c2)cc2ccccc12 | ? | 3.2µM* | 1%[11.5 µM] | 4%[7.6 µM] | ? | ?
CCn1c(=O)c(C(=O)Nc2nc3ccccc3[nH]2)c(O)c2ccccc21 | 1.6e-08M* | 6% | 3% | 7% | 1.6e-08M* | 21%
Nc1nc(-c2ccco2)nn1C(=O)CCc1ccccc1 | i | 13% | -2% | -8% | i | -14%
Cc1cc(NS(=O)(=O)c2ccc(-c3ccccc3)cc2)no1 | i | -5% | 1% | 0% | i | -3%
NC(=O)c1nnn(Cc2cc(Cl)c(C(=O)c3ccc(Cl)cc3)c(Cl)c2)c1N | i | 8%[11.4 µM] | -1%[11.5 µM] | 25%[7.6 µM] | i | 11%[11.4 µM]
Cc1nc2cc(-c3cccc(F)c3)nn2c(C)c1CCC(=O)N1CCN(c2ccccn2)CC1 | / | -9% | 0% | -1% | / | 9%
CCOC(=O)C1CSC(Cc2ccc(OCc3ccc([N+](=O)[O-])cc3)cc2)N1 (stereo unspecified) | / | -14% | -1% | / | / | ?
COc1ccccc1Nc1nc(N)nc(CSc2nccc(C)n2)n1 | i | 10% | 1% | ? | i | 0%
N#Cc1c(C(F)(F)F)cc(-c2ccco2)nc1SCc1ccccn1 | 2.9e-07M* | 32µM* | 10% | ? | 4e-07M* | 52%
CCCc1nc(N)c(C#N)c(-c2ccco2)c1CC | 5.7e-08M* | ? | 2% | 7.9µM* | 5.8e-08M* | -13%
Brc1c(CSc2nncn2-c2ccccc2)nc2ncccn12 | 6.7e-07M* | 25µM* | 4% | 3% | 9e-07M* | 25µM*
CCCC(=O)Nc1nnc(-c2cccc(OCC)c2)s1 | ? | 20µM* | -1% | 6% | ? | 0%
CCC(C)NC(=O)CSc1nc2ccccc2c(=O)n1CCCC(=O)NCC1CCCO1 (stereo unspecified) | i | 4% | 0% | -7% | i | 3%
COc1ccc(C(=O)N2CCC3(CC2)CN(c2cccc(-c4ccccc4)c2)C3)cc1 | i | ? | 0% | -11% | i | -11%
Cc1cc(C)n(-c2nc(C)nc3sc4c(c23)CCC(C)C4)n1 (stereo unspecified) | i | 32µM* | -3% | 11% | i | -15%
Nc1nc2ccc([N+](=O)[O-])cc2s1 | / | -26% | -2% | ? | / | -13%
CNc1ccc(O)cc1 | / | 7.9µM* | 6% | -5% | / | ?
CCc1cc2c(NCCN3CCCCC3)ncnc2s1 | 1.1e-08M* | 9% | -1% | ? | 1.4e-08M* | 2%
COc1ccc(OC)c(NC(=O)C2C3C=CC(C3)C2C(=O)NCc2ccccn2)c1 (stereo unspecified) | 1.8e-08M* | -4% | 3% | 6% | 1.8e-08M* | 7%
SMILES | 4MU fluor | HSD17B inh | AID923 | CRE Fsk mod | A350 autofl | HADH2 inhib
C=Cc1c(C)/c2[n-]/c1=C\c1[n-]c(c(CC)c1C)/C=c1\[n-]c3c(c1C)C(=O)C(C(=O)[O-])C=3c1[n-]c(c(C)c1CCC(=O)[O-])\C=2.[Cu].[Na+].[Na+] (stereo unspecified) | / | 6.3µM* | 5% | / | / | /
CCn1nnnc1NCc1cccn1C | i | -2% | 0% | ? | i | 5%
CN1CCn2c1nc(N1CCOCC1)nc2=O | i | 4% | -2% | 1% | i | 3%
Fc1ccc(-c2cc3nc(-c4ccccc4)cc(N4CCOCC4)n3n2)cc1 | 6.8e-07M* | 13µM* | 2% | ? | 5.3e-07M* | 10µM*
Cc1oc(C(=O)O)cc1COc1ccc2c3c(c(=O)oc2c1C)CCCC3 | / | 4µM* | 1% | ? | / | -10%[11.4 µM]
CCN1CCCC1Cn1c(-c2ccccc2)nc2c(N(CCOC)CCOC)nc(C)nc21 (stereo unspecified) | / | 25µM* | 4% | ? | / | ?
CC1(C)Cc2c(sc3[nH]c(=S)n(Cc4ccco4)c(=O)c23)CO1 | i | / | / | / | i | /
Cc1cc(C)c2cc(C#N)c(SCC(=O)NCC3CCCO3)nc2c1 (stereo unspecified) | 1.6e-08M* | -26% | 1% | -2% | 1.6e-08M* | 34%
COc1cccc(-c2cc(C(F)(F)F)nc(N3CCCCC3)n2)c1 | 7.5e-08M* | 32µM* | 5% | ? | 6.3e-08M* | ?
CCCc1nc2oc(C(=O)OCC)c(N)c2c2c1COC(C)(C)C2 | 4e-07M* | 25µM* | 4% | ? | 5.5e-07M* | 95%
CCOC(=O)c1c(N)sc2c(O)c(Br)ccc12 | / | -10% | 0% | 4% | / | -11%
Clc1ccc(Cc2noc(-c3cccs3)n2)cc1 | i | -23% | -2% | -10% | i | -2%
COc1ccc(C2C3=C(CC(C)(C)CC3=O)Oc3ncn(CC(C)C)c(=N)c32)cc1 (stereo unspecified) | i | 2% | 0% | ? | ? | 5%
CCc1cc2c(NCCO)ncnc2s1 | 2.2e-08M* | -14% | 3% | -7% | 2e-08M* | 12%
COc1ccc(CCC(=O)Nc2ccc(-c3noc(-c4ccc(OC)c(OC)c4)n3)cc2)cc1 | 1e-08M* | 6% | 1% | ? | 1.6e-08M* | 6%
CCCC(=O)Nc1ccc2oc(-c3cccnc3)nc2c1 | 1.2e-08M* | 25µM* | -1% | ? | 1.2e-08M* | 62%
CN(Cc1ccco1)c1ncnc2ccc(-c3cccc(NS(C)(=O)=O)c3)cc12 | ? | -8% | 2% | 1.3µM* | ? | 4%
C=CCNC(=O)c1ccccc1Cl | i | -5% | 0% | ? | i | 5%
C/C(=C1\SC(N2CCOCC2)=NC1=O)c1ccc(C)cc1 | i | -4% | -2% | 8% | i | -6%
CC1=CC(=O)C2=C(C)CC[C@@H]3[C@H](OC(=O)[C@H]3C)[C@H]12 | i | / | / | ? | i | 10%
COCC(=O)Nc1sc2c(c1C(=O)OC)CCC(C)C2 (stereo unspecified) | i | 32µM* | 1% | 7% | i | 0%
C/C(=C1/SC(N2CCOCC2)=NC1=O)c1ccc(Cl)cc1 | 1e-08M* | 9% | 2% | -12% | 1.5e-08M* | 10%
